For 88 compounds, activity change, negative = inhibition results are on record in PubChem BioAssay AID1259415 (National Center for Advancing Translational Sciences (NCATS), 2018).

Molecules are shown by their SMILES. The whole screen tested about 410,000 compounds, of which about 18,000 (4.4%) were called active. Roughly 7% stayed inconclusive and do not appear here. Cut-off read from the data, not from the text of the source: active = activity change below about -60%; inconclusive = no clear call, values can overlap the other calls; inactive = above about -39%. This excerpt belongs to a sample that is enriched for actives.
% is set by controls: 0 for no effect and ±100 for the full control effect.

The test in a line: qHTS Assay for inhibitors of the human cytomegalovirus (HCMV). The settings on record: HFF cells, HCMV-luciferase reporter, 72 h; at 57.5 µM; hits give low values. Summed up: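 Compounds were evaluated in HFFs infected with an HCMV luciferase reporter virus (MOI 1 PFU/cell). Luciferase in lysates collected 72 h post infection served as the replication measure.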
In the case of `COc1ccc(NC(=O)NCCN2CCN(c3ccc(C)cc3)CC2)c(Cl)c1`, the activity change, negative = inhibition is 14.9% (inactive).

Consider `O=C(NCC1CCCCC1)NCC1CCCCC1`, for which the activity change, negative = inhibition is -74.2% (active).

For `Cc1nc(SCC(=O)Nc2ccc(C(=O)O)cc2)n[nH]1`, the activity change, negative = inhibition is -2.57% (inactive).

As for `O=C(NCC(c1ccc(Cl)cc1)N1CCOCC1)c1ccccc1F` (stereo not drawn), the activity change, negative = inhibition is 1.34% (inactive).

In the case of `CC(=O)NC(c1cccs1)c1cc(Br)c2cccnc2c1O` (stereo not drawn), the activity change, negative = inhibition is -100% (active).

Regarding `COc1cccc(C(=O)NC(=O)Nc2ccc(-c3cc(C(F)(F)F)nn3-c3ccccc3)cc2)c1`, the activity change, negative = inhibition was -6.79% (inactive).

On to `COc1ccc(NC(=O)CC2COc3ccccc3O2)c(OC)c1` (stereo not drawn), for which the activity change, negative = inhibition was 9.76% (inactive).

On to `OCCN1CCN(C(=S)c2ccc(-c3ccccc3)cc2)CC1`, for which the activity change, negative = inhibition is -79.4% (active).

As for `CC(=O)NC(Cc1ccc(F)c(F)c1)C(=O)NC1CCN(c2nnnn2-c2ccccc2)CC1` (stereo not drawn), the activity change, negative = inhibition was -16% (inactive).

As for `COc1cc(Cl)c(NC(=O)C(NS(=O)(=O)c2cccs2)C(C)C)c(OC)c1` (stereo not drawn), the activity change, negative = inhibition is -10.2% (inactive).

Take `COc1ccc(CNC(=O)c2cc3c(=O)[nH]c4ccc(C)cc4c3s2)c(OC)c1`: the activity change, negative = inhibition was -17.4% (inactive).

For the compound `Cn1c(=O)c2c(nc(SCC(=O)Nc3ccc(F)cc3)n2Cc2ccc(Cl)cc2)n(C)c1=O`, the activity change, negative = inhibition is -3.29% (inactive).

Consider `O=C(NCCc1csc(-c2ccc(C(F)(F)F)cc2)n1)C(=O)Nc1ccc(F)c(Cl)c1`, for which the activity change, negative = inhibition was -16.3% (inactive).

With `O=C(CC(O)(C(F)(F)F)C(F)(F)F)Nc1ccc(Cl)c(Cl)c1`, the activity change, negative = inhibition is -103% (active).

With `COc1cc(CN(C(=O)c2ccccc2Br)c2ccccn2)cc(OC)c1OC`, the activity change, negative = inhibition was -1.41% (inactive).

As to `O=C(CCSCc1cccc(F)c1)NCc1ccccc1`, the activity change, negative = inhibition was -2.8% (inactive).

For `Cc1cccc(C(=O)Nc2ccc(S(=O)(=O)N3CCCCC3c3cccnc3)cc2)c1` (stereo not drawn), the activity change, negative = inhibition is -34.9% (inactive).

Take `COc1cccc(NC(=O)c2ccccc2N(Cc2ccccc2)S(C)(=O)=O)c1`: the activity change, negative = inhibition was -6.12% (inactive).

With `COc1cccc(-c2nnc3n(CCc4ccccc4)c(=O)c4ccccc4n23)c1O`, the activity change, negative = inhibition was 2.64% (inactive).

On to `C=CCSc1nsc(NC(=O)Nc2cccc(C(C)=O)c2)n1`, for which the activity change, negative = inhibition is -101% (active).

Regarding `CC(C(=O)N1CCN(c2ccccc2F)CC1)c1ccc([N+](=O)[O-])cc1` (stereo not drawn), the activity change, negative = inhibition was -11.5% (inactive).

With `Cc1ccc(-c2nnc3c4ccccc4c(C)nn23)cc1NC(=O)c1cccc(Br)c1`, the activity change, negative = inhibition was 35.9% (inactive).

As to `CCOC(=O)c1ccc(NC(=O)CC2C(=O)N(c3cccc(OC)c3)C(=O)N2C2CCCCC2)cc1` (stereo not drawn), the activity change, negative = inhibition is -1.63% (inactive).

Regarding `COc1ccc(Cl)cc1NC(=O)CCn1c(=O)c2cccn2c2ccccc21`, the activity change, negative = inhibition is 4.3% (inactive).

Consider `CCn1cc(C(=O)OCC(=O)Nc2cc(C)cc(C)c2)c(=O)c2ccc(C)nc21`, for which the activity change, negative = inhibition is -39.2% (inactive).

Take `Cc1nnc(C)n1-c1ccc(C(=O)Nc2cccc(Br)c2)cc1`: the activity change, negative = inhibition is 33.2% (inactive).

For the compound `CCc1ccc(NC(=O)CN2C(=O)C(c3ccccc3)=NC23CCCCCC3)cc1`, the activity change, negative = inhibition was 16.1% (inactive).

For the compound `CCCCCn1c(=O)[nH]c2cc(C(=O)Nc3ccc(F)cc3)ccc2c1=O`, the activity change, negative = inhibition was 3.61% (inactive).

For the compound `CN(CC(=O)Nc1cccc(C(F)(F)F)c1)S(=O)(=O)c1cccs1`, the activity change, negative = inhibition was 20.2% (inactive).

As for `CCOc1ccc(OCC)c(NC(=O)c2c(C)nn(-c3ccccc3)c2-n2cccc2)c1`, the activity change, negative = inhibition is -28.6% (inactive).

Take `Cn1c(C(=O)Nc2cccc(C(F)(F)F)c2)cc2c(=O)n3ccccc3nc21`: the activity change, negative = inhibition is 63.8% (inactive).

Turning to `CCOC(=O)c1c(-c2ccc(OC)cc2)oc2ccc(OCc3ccc(C(=O)OC)cc3)cc12`, the activity change, negative = inhibition was -6.67% (inactive).

Regarding `CCOC(=O)C1CCN(C(=O)COc2cccc3ccccc23)CC1`, the activity change, negative = inhibition is -33.6% (inactive).

For `O=C(NC1CCC(O)CC1)c1ccc(S(=O)(=O)NCc2ccco2)cc1` (stereo not drawn), the activity change, negative = inhibition is -14.7% (inactive).

As for `Cc1ccc(-c2cc(N)n(Cc3cccc(Cl)c3)n2)cc1`, the activity change, negative = inhibition was -21.8% (inactive).

For `Cc1cc(O)c(C(c2ccccc2)N2CCN(c3ccccc3F)CC2)c(=O)n1Cc1ccco1` (stereo not drawn), the activity change, negative = inhibition is 11.6% (inactive).

In the case of `CN(Cc1ccccc1)S(=O)(=O)c1ccc(F)c(C(=O)Nc2cccc(Cl)c2Cl)c1`, the activity change, negative = inhibition is 6.47% (inactive).

Regarding `CCCCC12CN3CC(C)(CN(C1)C3c1ccc(O)c(OC)c1)C2=O` (stereo not drawn), the activity change, negative = inhibition was 4.32% (inactive).

As for `CCCCc1c(-c2ccc(Br)cc2)ncn1CCc1ccccc1OC`, the activity change, negative = inhibition was -102% (active).

With `CC1=C(C(=O)N(C)C)CC(CC(=O)NCCc2ccccn2)C(=O)N1CCC1=CCCCC1` (stereo not drawn), the activity change, negative = inhibition is 8.56% (inactive).

For the compound `Cc1ccccc1CNC(=O)C(=O)NCC(c1cccs1)S(=O)(=O)c1cccs1` (stereo not drawn), the activity change, negative = inhibition is -7.75% (inactive).

With `COCCN(C(=O)CCC(=O)Nc1nccs1)C(C(=O)NC(C)(C)C)c1ccc(Cl)cc1` (stereo not drawn), the activity change, negative = inhibition is -6.27% (inactive).

As for `O=C(C[C@H]1C(=O)N(c2ccc(F)c(F)c2)C[C@@H]1Cc1ccccc1)Nc1ccccc1`, the activity change, negative = inhibition is -93.1% (active).

`CCC(C)(C)NC(=O)CN(C(=O)C(=O)Nc1ccc2c(c1)OCCO2)C(C)(C)CC`: the activity change, negative = inhibition was 21.3% (inactive).

With `CCOc1cc(/C=C(/C#N)c2ccc(Cl)cc2)cc(Cl)c1OCC(=O)O`, the activity change, negative = inhibition was -79.4% (active).

With `CCN(C(=O)c1cc([N+](=O)[O-])ccc1NCc1cccnc1)c1ccccc1`, the activity change, negative = inhibition was -61.2% (active).

`O=C(CO/N=C/c1ccccc1O)NNC(=O)c1ccccc1Cl`: the activity change, negative = inhibition was 35% (inactive).

In the case of `O=C(CSc1nc2nccnc2c(=O)n1Cc1cccs1)Nc1ccccc1F`, the activity change, negative = inhibition is -31.3% (inactive).

On to `Oc1c(C(c2ccccc2Cl)N2CCOCC2)sc2nc(-c3ccco3)nn12` (stereo not drawn), for which the activity change, negative = inhibition is -16.1% (inactive).

Take `Cn1c(CCC(=O)OCC(=O)NCc2ccccc2Cl)nc(=O)c2ccccc21`: the activity change, negative = inhibition was 14.9% (inactive).

As to `CN(C)C(CNC(=O)c1cccc(S(=O)(=O)Nc2ccc(Br)cc2)c1)c1ccco1` (stereo not drawn), the activity change, negative = inhibition was -19.6% (inactive).

On to `COc1ccc(C(=O)NCC(=O)N/N=C/c2ccc([N+](=O)[O-])s2)cc1OC`, for which the activity change, negative = inhibition is -92.4% (active).

For the compound `CCc1ccc(NC(=O)c2cnc3c(-c4ccccc4)c(C)nn3c2C)cc1`, the activity change, negative = inhibition was -0.863% (inactive).

As for `O=C(Nc1cccc([N+](=O)[O-])c1)N1CCc2ccccc2C1`, the activity change, negative = inhibition was -65.7% (active).

As to `Cc1cccc(C)c1NC(=O)CNC(=O)c1ccc(N2CCOCC2)c([N+](=O)[O-])c1`, the activity change, negative = inhibition is 25.4% (inactive).

Turning to `CCOC(=O)C1CCCN(C(=O)c2ccc(-n3ccc4ccccc43)s2)C1` (stereo not drawn), the activity change, negative = inhibition is 7.94% (inactive).

For the compound `Cc1c(C)n(Cc2ccc(Cl)cc2)c2ccc(C(=O)NCCc3ccc(S(N)(=O)=O)cc3)cc12`, the activity change, negative = inhibition was 0% (inactive).

As to `O=C(N/N=C/c1ccc(Cl)c(Cl)c1)c1ccc2nc[nH]c2c1`, the activity change, negative = inhibition was -65.6% (active).

For `Cc1cc(C)cc(NC(=O)CCCc2nc(-c3ccccc3Cl)no2)c1`, the activity change, negative = inhibition is -10.6% (inactive).

In the case of `O=C(Nc1cccc(S(=O)(=O)N2CCCCC2)c1)c1ccc2c(c1)OCO2`, the activity change, negative = inhibition was -69% (active).

On to `CCc1ccc(NC(=O)c2cc(S(=O)(=O)N3CCCC(C)C3)cn2C)cc1` (stereo not drawn), for which the activity change, negative = inhibition was -13.1% (inactive).

`CC(NC(=O)c1ccccc1F)c1cccc2ccccc12` (stereo not drawn): the activity change, negative = inhibition was -5.98% (inactive).

On to `COc1ccc(CCNC(=O)CCCCn2c(=O)c3ccccc3n(Cc3ccccc3C)c2=O)cc1OC`, for which the activity change, negative = inhibition is -31.9% (inactive).

In the case of `COc1ccc(CNC(=O)c2cc3c(s2)-c2ccccc2OC3)cc1`, the activity change, negative = inhibition is -13.2% (inactive).

Take `CCOc1ccc(NC(=O)CSc2c3c(nc4ccccc24)CCCC3)cc1`: the activity change, negative = inhibition was -11.9% (inactive).

In the case of `COC(=O)/C(=C1\Oc2ccc(C(C)(C)C)cc2S1)C(F)(F)F`, the activity change, negative = inhibition is -66.8% (active).

Consider `CC(C)NS(=O)(=O)c1ccc(OCC(=O)Nc2ccc3c(c2)OCCO3)cc1`, for which the activity change, negative = inhibition was -82.2% (active).

Consider `CCCCCCCCN1C(=O)[C@H](CC(=O)NCc2cccc3ccccc23)C[C@@]2(C(=O)OC)CCCCC=C12`, for which the activity change, negative = inhibition was 11.4% (inactive).

`CCOC(=O)N1CCN(C(=O)COCc2cc(-c3ccc4c(c3)OCO4)on2)CC1`: the activity change, negative = inhibition is -33.7% (inactive).

On to `CC1(C)C(C=C(Cl)Cl)C1C(=O)NC(O)C(=O)c1ccccc1` (stereo not drawn), for which the activity change, negative = inhibition was -33.9% (inactive).

Consider `COC(=O)[C@@]1(Cc2ccc(OC)cc2)[C@H]2c3cc(C(=O)N4CCCC4)n(Cc4ccc(OC(F)(F)F)cc4)c3C[C@H]2CN1C(=O)c1ccccc1`, for which the activity change, negative = inhibition is -18.9% (inactive).

Consider `Cc1c(C(=O)N2CCCC2)oc2c1-c1nn(CC(=O)NCc3ccc(OC(C)C)cc3)cc1CC2`, for which the activity change, negative = inhibition is -68.3% (active).

For the compound `COc1cc2c(cc1OC)C(=O)NCC(C)(C)O2`, the activity change, negative = inhibition was -102% (active).

On to `Cc1cccc(N2CCN(c3c(CN4CCCC4)c(=O)oc4ccccc34)CC2)c1C`, for which the activity change, negative = inhibition is 21.8% (inactive).

With `COc1ccc(CCNc2ncnc3c2nnn3Cc2ccccc2)cc1`, the activity change, negative = inhibition was -95.1% (active).

Consider `COc1ccc(NC(=O)C2CCN(c3ccc(Sc4ccc(C)cc4)nn3)CC2)c(OC)c1`, for which the activity change, negative = inhibition was 11.3% (inactive).

For the compound `COc1cccc(-n2c(SCC(=O)NC3CCCCC3)nc3n[nH]c(C)c3c2=N)c1`, the activity change, negative = inhibition is 28% (inactive).

For the compound `Cc1cc(C)c(-c2n[nH]c3c2C(c2ccccc2F)N(CCO)C3=O)c(O)c1` (stereo not drawn), the activity change, negative = inhibition is 25.7% (inactive).

Take `COc1cccc(C(c2c(O)cc(C)n(Cc3ccco3)c2=O)N2CCN(c3ccccc3)CC2)c1` (stereo not drawn): the activity change, negative = inhibition is 7.72% (inactive).

Take `CCc1cc(-c2nnn(CCC3COCCO3)c2CC)ccc1-c1cn(Cc2ccc3ccccc3c2)nn1` (stereo not drawn): the activity change, negative = inhibition is -80.6% (active).

On to `Cc1ccccc1OCC(=O)Nc1c(C(=O)Nc2ccccc2F)oc2ccccc12`, for which the activity change, negative = inhibition was 11.7% (inactive).

As to `CC(C)=N/N=C1/NC(=O)C(Cc2ccccc2)S1` (stereo not drawn), the activity change, negative = inhibition was 29.3% (inactive).

For `COc1ccc(CCC(=O)NCc2ccc3c(c2)CCN3C(=O)c2ccc(F)cc2)cc1`, the activity change, negative = inhibition is 15.1% (inactive).

With `Cc1ccc(Cn2nnc3c(=O)[nH]c(C4CCN(S(=O)(=O)/C=C/c5ccccc5)CC4)nc32)cc1`, the activity change, negative = inhibition was 48.5% (inactive).

Take `O=C(CCC(=O)N1CC2CCCN2c2ccccc21)NCc1ccccc1Cl` (stereo not drawn): the activity change, negative = inhibition is -6.89% (inactive).

Turning to `COc1cc2c(=O)c(S(=O)(=O)c3ccc(C(C)C)cc3)cn(Cc3ccccc3C)c2cc1OC`, the activity change, negative = inhibition is 23.6% (inactive).

For `COc1ccc(F)c(-c2nc(CN3CCC(c4ccccc4)CC3)c(C)o2)c1`, the activity change, negative = inhibition was -14% (inactive).

As for `COc1ccc(C(=O)N2CCCCC2C(=O)Nc2ccc(-n3nc(C)cc3C)cc2)o1` (stereo not drawn), the activity change, negative = inhibition is 7.64% (inactive).
